The supplement of paper PMC9950053
Where a name gives a salt, the structure may show the parent alone.

Each compound was assayed on Danio rerio larvae (5 dpf) (assay: habituation (activity change first vs second 5 min of 1-s interval sound, period 17) minus DMSO control (percentage points); higher = larger habituation measure than DMSO larvae). Settings: 10 µM; exposure time: 3 h pre-incubation + 3 h imaging.
Description: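 Wild-type 5 dpf zebrafish larvae (n=48 per drug, 96-well plates, 28.5 °C) were exposed to Tocris FDA-approved library compounds at 10 µM (0.1% DMSO) for 3 h before and 3 h during imaging. Images were taken every 6 s during visual (moving coloured lines) and acoustic stimuli, and larvae were tracked with the DeepLabCut-based Z-LaP Tracker. Each behavioural measure is the treated-group mean minus the DMSO vehicle control mean (n=844), in percentage points. This mapping covers compounds with 4-character plate codes.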
Compound `Cc1cc(C2CCCCC2)n(O)c(=O)c1` [Ciclopirox] has a habituation of -2.51. For `CCCCC(=O)N(Cc1ccc(-c2ccccc2-c2nnn[nH]2)cc1)[C@H](C(=O)O)C(C)C` [Valsartan], the habituation was 2.48. `CCCN(CCc1cccs1)[C@H]1CCc2c(O)cccc2C1` [Rotigotine hydrochloride] was tested, and the habituation was -11.4. `CN(C)CC/C=C1/c2ccccc2COc2ccc(CC(=O)O)cc21` [Olopatadine hydrochloride] gave a habituation of -0.266. Compound `Cc1nnc(C(C)C)n1C1C[C@H]2CC[C@@H](C1)N2CC[C@H](NC(=O)C1CCC(F)(F)CC1)c1ccccc1` (stereo in doubt) [Maraviroc] has a habituation of 3.31. With `Nc1nc2c(ncn2COCCO)c(=O)[nH]1` [Acyclovir] the habituation was 2.18. `CNC(=O)c1ccccc1Sc1ccc2c(/C=C/c3ccccn3)n[nH]c2c1` [Axitinib] gave a habituation of 0.305. `CCCN(CCC)S(=O)(=O)c1ccc(C(=O)O)cc1` [Probenecid] gave a habituation of 3.79. Compound `Nc1cc(N2CCCCC2)nc(N)[n+]1[O-]` [Minoxidil] has a habituation of 7.65. Compound `Cn1nnc2c(C(N)=O)ncn2c1=O` [Temozolomide] has a habituation of 4.81. In the case of `Nc1nc(Cl)nc2c1ncn2[C@@H]1O[C@H](CO)[C@@H](O)[C@@H]1F` [Clofarabine], the habituation is reported as -1.06. `C[C@H]1C[C@@H]2[C@H]([C@@H](O)C[C@@]3(C)[C@H]2CC[C@]3(O)C(=O)CO)[C@@]2(C)C=CC(=O)C=C12` [Methylprednisolone] gave a habituation of 0.909. For `O=C1CCc2cc(OCCCCc3nnnn3C3CCCCC3)ccc2N1` [Cilostazol], the habituation was 0.0793. `Nc1nc(NC2CC2)c2ncn([C@H]3C=C[C@@H](CO)C3)c2n1` [Abacavir hemisulfate] gave a habituation of 3.13. Compound `CN/C(=N\CCSCc1nc[nH]c1C)NC#N` [Cimetidine] has a habituation of 5.23. Compound `COc1cc(Nc2c(C#N)cnc3cc(OCCCN4CCN(C)CC4)c(OC)cc23)c(Cl)cc1Cl` [Bosutinib] has a habituation of 1.4. For `OCCOCCN1CCN(C2=Nc3ccccc3Sc3ccccc32)CC1` [Quetiapine hemifumarate], the habituation was -4.22. Compound `O=C(O)c1cc(/N=N/c2ccc(S(=O)(=O)Nc3ccccn3)cc2)ccc1O` [Sulfasalazine] has a habituation of 1.27. `Cc1c(-c2ccc(O)cc2)n(Cc2ccc(OCCN3CCCCCC3)cc2)c2ccc(O)cc12` [Bazedoxifene acetate] was tested, and the habituation was 0.95. In the case of `COc1c(C)c2c(c(O)c1C/C=C(\C)CCC(=O)O)C(=O)OC2` [Mycophenolic acid], the habituation is reported as 1.82. `CCOC(=O)C1=C(C)NC(C)=C(C(=O)OC)C1c1cccc(Cl)c1Cl` (stereo not given) [Felodipine] gave a habituation of -11.4. `CCCCCCCCc1ccc(CCC(N)(CO)CO)cc1` was tested, and the habituation was -0.454. Compound `Cc1nc(-c2ccc(OCC(C)C)c(C#N)c2)sc1C(=O)O` [Febuxostat] has a habituation of -3.37. In the case of `Brc1c(NC2=NCCN2)ccc2nccnc12`, the habituation is reported as -6.57. For `C=C1[C@H](CO)[C@@H](O)C[C@@H]1n1cnc2c(=O)[nH]c(N)nc21` [Entecavir], the habituation was 1.2. `CCN(CC)CCNC(=O)c1c(C)[nH]c(/C=C2\C(=O)Nc3ccc(F)cc32)c1C` [Sunitinib malate] was tested, and the habituation was 5.06. With `CC/C(=C(\c1ccccc1)c1ccc(OCCN(C)C)cc1)c1ccccc1` [Tamoxifen citrate] the habituation was -7.1. With `C#C[C@]1(O)CC[C@H]2[C@@H]3CCC4=CC(=O)CC[C@@H]4[C@H]3CC[C@@]21CC` [Levonorgestrel] the habituation was -7.5. For `O=C(c1ccc(OCCN2CCCCC2)cc1)c1c(-c2ccc(O)cc2)sc2cc(O)ccc12` [Raloxifene hydrochloride], the habituation was -3.07. With `Cc1ccccc1C(=O)Nc1ccc(C(=O)N2CCCC(O)c3cc(Cl)ccc32)c(C)c1` (stereo not given) [Tolvaptan] the habituation was 2.26. Compound `Cc1ccc(N(CC2=NCCN2)c2cccc(O)c2)cc1` [Phentolamine Mesylate] has a habituation of 8.8. `COc1cc2ncnc(Nc3ccc(F)c(Cl)c3)c2cc1OCCCN1CCOCC1` [Iressa] was tested, and the habituation was 1.15. With `CC(c1cc2ccccc2s1)N(O)C(N)=O` (stereo not given) [Zileuton] the habituation was 7.74. `C/C(O)=C(\C#N)C(=O)Nc1ccc(C(F)(F)F)cc1` [Teriflunomide] gave a habituation of -2.85. `CC(C)(C)NC(=O)[C@@H]1C[C@@H]2CCCC[C@@H]2CN1C[C@@H](O)[C@H](Cc1ccccc1)NC(=O)[C@H](CC(N)=O)NC(=O)c1ccc2ccccc2n1` [Saquinavir mesylate] gave a habituation of -0.527. `NC(=O)c1ncn([C@@H]2O[C@H](CO)[C@@H](O)[C@H]2O)n1` [Ribavirin] was tested, and the habituation was 0.859. For `Cn1cnc([N+](=O)[O-])c1Sc1ncnc2[nH]cnc12` [Azathioprine], the habituation was -3.52. Compound `Nc1cccc2c1CN(C1CCC(=O)NC1=O)C2=O` (stereo not given) [Lenalidomide] has a habituation of -0.218. For `OC(CNCC(O)C1CCc2cc(F)ccc2O1)C1CCc2cc(F)ccc2O1` (stereo not given) [Nebivolol hydrochloride], the habituation was -10.1. For `C[C@]12CCC(=O)C=C1CC[C@@H]1[C@@H]2[C@@H](O)C[C@@]2(C)[C@H]1CC[C@]2(O)C(=O)CO` [Hydrocortisone], the habituation was 4.44.
